The source of these data is PubChem BioAssay (EPA / NIEHS).

Experiment [1] has as its target rat Catechol-O-Methyl Transferase (COMT), Comt (gene 24267) (UniProt P22734). Briefly: NVS_ENZ_rCOMT: NovaScreen (NVS) Enzymatic Assay for rat Catechol-O-Methyl Transferase (COMT) (AID 2283235). The method, boiled down:
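Rat dorsal striatum extract served as COMT source; product quantified by HPLC/spectrophotometry, read at 0 h after dosing. Primary single-concentration screen at 25 uM, followed by concentration series to a 50 uM maximum.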

The target in experiment [2] is rat Monoamine Oxidase, MAO-B, Central (MAOBC), Maob (gene 25750) (UniProt P19643). The experiment in a line: NVS_ENZ_rMAOBC: NovaScreen (NVS) Enzymatic Assay for rat Monoamine Oxidase, MAO-B, Central (MAOBC) (AID 2283238). Summed up: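 Cell-free radiometric assay, rat brain lysate. Read-out: scintillation counts, 1.17 h post-dosing. Screen 25 uM in duplicate; actives (e.g. ≥30% inhibition) then singleton concentration-response, max 50 uM. Activity loss fitted relative to DMSO.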
Chain of rat Monoamine Oxidase, MAO-B, Central (MAOBC), Maob (gene 25750) (P19643 whole entry, looked up): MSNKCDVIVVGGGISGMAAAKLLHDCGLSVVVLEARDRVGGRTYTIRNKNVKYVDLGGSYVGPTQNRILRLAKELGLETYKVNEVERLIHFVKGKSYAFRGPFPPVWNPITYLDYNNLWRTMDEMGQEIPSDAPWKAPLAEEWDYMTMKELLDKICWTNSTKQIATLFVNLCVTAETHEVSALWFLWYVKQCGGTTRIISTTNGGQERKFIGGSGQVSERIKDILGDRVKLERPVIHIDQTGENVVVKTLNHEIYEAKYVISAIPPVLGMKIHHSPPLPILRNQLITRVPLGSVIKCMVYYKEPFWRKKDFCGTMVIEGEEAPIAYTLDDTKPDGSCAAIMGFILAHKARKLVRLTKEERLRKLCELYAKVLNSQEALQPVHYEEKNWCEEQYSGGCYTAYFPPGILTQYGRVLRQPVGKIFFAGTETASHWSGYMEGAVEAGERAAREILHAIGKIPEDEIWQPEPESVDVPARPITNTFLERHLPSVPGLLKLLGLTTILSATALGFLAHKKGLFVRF

The target of experiment [3] is sheep Cyclooxygenase-1 (Cox1), PTGS1 (gene 443551) (UniProt P05979). Briefly: NVS_ENZ_oCOX1: NovaScreen (NVS) Enzymatic Assay for sheep Cyclooxygenase-1 (Cox1) (AID 2283239).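 Further: actives reduce cyclooxygenase activity so potencies are for inhibitors.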 Summed up:
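Cell-free colorimetric assay of enzyme activity in a native extract of ovine seminal vesicles. Absorbance was read 0.66 hour after compound addition. Loss of signal relative to the DMSO negative control was scored, with actives from the 25 uM duplicate primary screen retested in concentration series.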

The target in experiment [4] is rat Monoamine Oxidase, MAO-B, Peripheral (MAOBP), Maob (gene 25750) (UniProt P19643). The experiment in a line: NVS_ENZ_rMAOBP: NovaScreen (NVS) Enzymatic Assay for rat Monoamine Oxidase, MAO-B, Peripheral (MAOBP) (AID 2283242).
Chain of rat Monoamine Oxidase, MAO-B, Peripheral (MAOBP), Maob (gene 25750) (P19643 whole entry, looked up): as above
Experiment [5] deals with rat Acetylcholinesterase (AChE), Ache (gene 83817) (UniProt P37136). Briefly: NVS_ENZ_rAChE: NovaScreen (NVS) Enzymatic Assay for rat Acetylcholinesterase (AChE) (AID 2283233). Summed up:
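Compounds first screened at 25 uM in duplicate, then those passing threshold tested in concentration series up to 50 uM, against AChE from rat brain membranes. Enzyme activity read by absorbance at 0.33 h; inhibition scored versus DMSO.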

Molecules are shown by their SMILES. Records with an inconclusive call do not appear. The source made the active and inactive calls. How the source made its calls: active means hit-call score of the fitted dose curve at least 0.9, where 1 is the maximum; inconclusive means response in the unintended direction; inactive means score below 0.9.

Chain of rat Catechol-O-Methyl Transferase (COMT), Comt (gene 24267) (P22734 whole entry, looked up): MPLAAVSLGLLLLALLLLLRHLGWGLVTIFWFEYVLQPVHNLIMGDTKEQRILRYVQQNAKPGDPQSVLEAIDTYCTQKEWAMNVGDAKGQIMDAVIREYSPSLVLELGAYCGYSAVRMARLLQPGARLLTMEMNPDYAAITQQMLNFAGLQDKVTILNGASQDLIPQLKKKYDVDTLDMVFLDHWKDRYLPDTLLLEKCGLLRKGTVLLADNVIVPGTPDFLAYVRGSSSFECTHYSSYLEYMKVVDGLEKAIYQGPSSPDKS
Chain of sheep Cyclooxygenase-1 (Cox1), PTGS1 (gene 443551) (P05979 whole entry, looked up): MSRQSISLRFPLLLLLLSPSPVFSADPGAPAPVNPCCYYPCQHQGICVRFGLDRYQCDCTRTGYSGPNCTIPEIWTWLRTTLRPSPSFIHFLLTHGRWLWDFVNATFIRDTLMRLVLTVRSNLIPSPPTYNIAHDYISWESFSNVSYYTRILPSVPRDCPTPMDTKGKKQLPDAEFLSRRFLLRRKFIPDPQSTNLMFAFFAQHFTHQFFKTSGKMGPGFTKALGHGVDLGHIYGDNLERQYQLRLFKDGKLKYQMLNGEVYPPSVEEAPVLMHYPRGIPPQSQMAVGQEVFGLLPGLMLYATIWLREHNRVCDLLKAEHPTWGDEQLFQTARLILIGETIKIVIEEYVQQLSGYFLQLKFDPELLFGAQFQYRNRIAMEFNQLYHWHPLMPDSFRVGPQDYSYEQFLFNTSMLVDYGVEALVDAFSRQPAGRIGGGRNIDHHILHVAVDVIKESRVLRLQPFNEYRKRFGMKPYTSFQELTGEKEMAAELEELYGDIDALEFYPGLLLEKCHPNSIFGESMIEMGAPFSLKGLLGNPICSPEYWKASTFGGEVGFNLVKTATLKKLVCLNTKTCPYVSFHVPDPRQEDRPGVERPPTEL
Chain of rat Acetylcholinesterase (AChE), Ache (gene 83817) (P37136 whole entry, looked up): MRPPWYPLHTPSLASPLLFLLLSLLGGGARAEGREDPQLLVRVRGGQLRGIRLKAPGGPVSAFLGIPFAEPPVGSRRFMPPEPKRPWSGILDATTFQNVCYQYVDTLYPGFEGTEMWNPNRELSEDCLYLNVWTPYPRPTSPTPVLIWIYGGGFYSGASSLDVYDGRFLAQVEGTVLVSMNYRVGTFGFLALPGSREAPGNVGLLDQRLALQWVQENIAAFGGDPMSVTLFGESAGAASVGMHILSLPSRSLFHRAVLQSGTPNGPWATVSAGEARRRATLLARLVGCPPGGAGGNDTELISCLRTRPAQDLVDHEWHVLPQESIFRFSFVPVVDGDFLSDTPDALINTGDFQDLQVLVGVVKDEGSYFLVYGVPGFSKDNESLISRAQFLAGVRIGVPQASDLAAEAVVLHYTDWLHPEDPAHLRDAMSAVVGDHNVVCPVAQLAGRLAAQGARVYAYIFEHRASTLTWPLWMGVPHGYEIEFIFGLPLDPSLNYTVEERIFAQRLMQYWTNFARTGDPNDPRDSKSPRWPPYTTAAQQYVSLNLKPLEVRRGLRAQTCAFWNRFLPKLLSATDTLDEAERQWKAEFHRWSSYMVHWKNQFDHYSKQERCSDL

The AC50 is the concentration at which the activity in the assay is half-maximal. In the case of `CCCCCCCCCCCCCN1CC(C)OC(C)C1` (configuration not stated), in experiment [1], the AC50 is 20.8 µM (active).
`Cc1cc(N=Nc2ccccc2C)ccc1N`: the AC50 in experiment [1] is 0.643 µM (active); in experiment [2], 25 µM (active); in experiment [3], 11.8 µM (active). Besides, in experiment [4], the molecule was called inactive.
For `Cc1cccc(N)c1N`, the call in experiment [5] and in experiment [3] was inactive.
